# Assay results taken from the OligoGym collection.
# Molecular target: DEXI
# Experiment: pooled miR-30 sensor sort-seq; sequence = guide strand
# Details: shRNA
# Also: reference of the scale not given here.
row,Sequence,sensor-assay potency score (higher = more potent)
1,ATGTACTCCATGAGGAAGGCGT,-1.19
2,TTAAGTAGGCACAACACTCATA,-0.271
3,TTCCTGTAAACATCCATCGCAG,-0.501
4,AATCTCTCTTCCACTCTCCTGG,-0.0495

# Molecular target: DGKE
# Experiment: as above
# Details: shRNA
row,Sequence,sensor-assay potency score (higher = more potent)
1,TTGACAGCCACACTGCTGCTTG,0.0149
2,TTTGACAGTAATCATTTCCTTT,-0.513
3,TTCTTGAGCATAATCTCCTTGC,-0.369
4,TTTGTTACTTGAACTTTCCATC,-0.49
5,TTGCACTAAACAATCTTTGGTT,0.42
6,TTTTGGATGAACATGTATCTAC,-0.088
7,TTAATTTGATCTTTCCACCCAC,0.385
8,TGAACATGTATCTACTTGCGTG,-0.503
9,TTACTTGAACTTTCCATCGATC,-0.458
10,TTTAATTCCATCTGCTTCCATT,-0.836
11,TTGAACTTTCCATCGATCTAGT,0.305

# Molecular target: DGKH
# Experiment: as above
# Details: shRNA
row,Sequence,sensor-assay potency score (higher = more potent)
1,TTTACCAGAATCACACTTCTGC,0.827
2,TTGTTGATAATCGAACTCCCAG,-0.448
3,TATGTCATTATACTCCACCTGT,-0.182
4,TTGAATTTACACACTTCGCAGG,-0.529
5,TTCATCTTCTATAATGTCCTTC,0.785
6,TTTCTTTAAACTATTTGCCCGC,-0.524
7,TAGAGGACTAACACAGAACGAA,-0.365
8,TGAACTTGTCTTCTGCTTCTGA,0.759
9,TTGCTCTACAGAAACCATCGGA,0.0953
10,TAACATTTTGTTGATAATCGAA,-0.475
11,TACAGTTTCACATAGCGTCTTG,-0.34
12,TAAATCAAACACCTGAGCCGGA,0.112

# Molecular target: DHCR7
# Experiment: as above
# Details: shRNA
row,Sequence,sensor-assay potency score (higher = more potent)
1,TATAGGTGGAGTCTTGGCCCAG,-1.1
2,TACAGAAGCACCTGGAAGGTGA,0.0614
3,ATGGTCTTCAGGTACCAGGTTT,-0.879
4,TTGTCGAAGATGATGGTGGGCG,-0.346
5,TGAAGTCAAACCACTTCCCGAT,-0.223
6,TAGTTGTAAAAGAAATTGCCTG,-0.825
7,TTGCAGTCTCTGGCGCTGGTGG,-0.837
8,AAGTAGTAGACGATGAAGGGGG,0.135
9,TACTTGTTCACAACCCCTGCAG,-0.0403
10,TTGGCTTTGGGAATGTTGGGTT,0.501
11,TAGATGATGTAGAAGTAGGGCA,0.47
12,TTGCTGTGGTGCCTCTGCCCAT,-1.54
13,TGATACTTGTTCACAACCCCTG,-0.124
